Test results as given in ChEMBL document CHEMBL2218924, “A broad activity screen in support of a chemogenomic map for kinase signalling research and drug discovery” (Biochem J, 2013).

target: T1, Protein kinase C iota type (Homo sapiens) (UniProt P41743); conditions: at 10 µM
T1 sequence (whole entry): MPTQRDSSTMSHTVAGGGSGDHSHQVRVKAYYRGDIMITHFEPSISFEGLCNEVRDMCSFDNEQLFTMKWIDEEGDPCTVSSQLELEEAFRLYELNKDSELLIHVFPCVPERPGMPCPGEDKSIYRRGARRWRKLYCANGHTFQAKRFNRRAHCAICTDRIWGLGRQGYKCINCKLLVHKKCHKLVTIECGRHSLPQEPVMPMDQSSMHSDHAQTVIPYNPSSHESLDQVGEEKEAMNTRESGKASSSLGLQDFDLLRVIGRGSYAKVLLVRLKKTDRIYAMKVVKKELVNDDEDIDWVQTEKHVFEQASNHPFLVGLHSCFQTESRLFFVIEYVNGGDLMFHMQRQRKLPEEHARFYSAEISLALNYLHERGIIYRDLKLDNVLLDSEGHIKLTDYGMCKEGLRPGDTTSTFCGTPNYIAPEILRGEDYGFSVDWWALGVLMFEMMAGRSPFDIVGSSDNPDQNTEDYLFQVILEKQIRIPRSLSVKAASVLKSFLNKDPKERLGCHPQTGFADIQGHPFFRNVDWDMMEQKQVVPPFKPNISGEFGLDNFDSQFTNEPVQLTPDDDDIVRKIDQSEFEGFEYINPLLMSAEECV

| SMILES | residual activity |
| --- | --- |
| O=c1cc(N2CCOCC2)oc2c(-c3ccccc3)cccc12 | 63% |
| COc1ccc(CNC(=O)Nc2ncc([N+](=O)[O-])s2)cc1 | 110% |
| CC(C)N(CCC(=O)c1ccc2ccccc2c1)Cc1ccccc1 | 72% |
| Nc1nc(Nc2ccc(S(N)(=O)=O)cc2)nn1C(=O)c1c(F)cccc1F | 100% |
| NC(=O)c1cccc(-c2cc(Nc3ccc(OC(F)(F)F)cc3)ncn2)c1 | 69% |
| COc1ccc(-c2cnc3c(-c4ccsc4)cnn3c2)cc1 | 77% |
| CN(C)S(=O)(=O)c1ccc2c(c1)/C(=C/c1cc3c([nH]1)CCCC3)C(=O)N2 | 114% |
| COc1ccc(Cl)cc1NC(=O)Nc1cc(C)nc2ccccc12 | 86% |
| O=c1c(-c2ccc(F)cc2)c(-c2ccncc2)[nH]n1-c1ccc(Cl)cc1 | 100% |

target: T2, Serine/threonine-protein kinase D1 (Homo sapiens) (UniProt Q15139); conditions: at 1 µM
T2 sequence (whole entry): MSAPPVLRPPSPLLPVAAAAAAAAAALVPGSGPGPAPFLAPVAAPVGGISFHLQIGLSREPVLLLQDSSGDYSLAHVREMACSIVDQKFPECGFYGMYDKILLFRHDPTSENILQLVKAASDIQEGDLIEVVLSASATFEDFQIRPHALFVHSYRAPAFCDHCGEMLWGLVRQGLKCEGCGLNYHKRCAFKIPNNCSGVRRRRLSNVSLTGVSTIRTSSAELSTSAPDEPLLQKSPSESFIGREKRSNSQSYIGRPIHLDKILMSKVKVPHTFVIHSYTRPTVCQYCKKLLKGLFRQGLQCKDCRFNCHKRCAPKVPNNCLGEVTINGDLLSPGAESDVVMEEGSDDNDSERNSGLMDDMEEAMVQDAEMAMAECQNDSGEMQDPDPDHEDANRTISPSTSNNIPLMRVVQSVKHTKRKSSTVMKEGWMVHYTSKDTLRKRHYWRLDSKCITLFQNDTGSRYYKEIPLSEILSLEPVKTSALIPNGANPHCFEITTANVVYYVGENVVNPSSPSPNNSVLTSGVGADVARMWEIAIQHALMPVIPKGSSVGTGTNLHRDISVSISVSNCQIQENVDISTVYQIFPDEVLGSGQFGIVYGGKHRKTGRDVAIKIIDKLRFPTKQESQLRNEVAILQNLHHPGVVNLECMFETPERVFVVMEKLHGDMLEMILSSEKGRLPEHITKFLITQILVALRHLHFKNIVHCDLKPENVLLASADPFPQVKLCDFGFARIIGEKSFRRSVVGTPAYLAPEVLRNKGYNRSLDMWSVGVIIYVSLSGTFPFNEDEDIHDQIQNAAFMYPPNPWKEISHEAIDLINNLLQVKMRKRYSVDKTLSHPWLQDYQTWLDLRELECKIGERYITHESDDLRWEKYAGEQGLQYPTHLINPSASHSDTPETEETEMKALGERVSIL

| SMILES | residual activity |
| --- | --- |
| COc1ccc(COc2ccc(Cc3cnc(N)nc3N)cc2OC)cc1 | 81% |
| CC(C)(C)c1nc2c3ccc(F)cc3c3c(=O)[nH]ccc3c2[nH]1 | 8% |
| O=C(c1cc2cc(O)ccc2[nH]1)c1cc2cc(O)ccc2[nH]1 | 80% |
| O=C1Nc2ccccc2/C1=C\c1c(Cl)[nH]c2ccccc12 | 99% |
| CC(C)N(CCC(=O)c1ccc2ccccc2c1)Cc1ccccc1 | 74% |
| CCN1/C(=C/C(C)=O)Sc2ccc(OC)cc21 | 59% |
| NCCNc1ncc(C(N)=O)c(Nc2cccc(C(F)(F)F)c2)n1 | 35% |
| N#Cc1c(NC(=O)c2cccc3ccccc23)sc2c1CCCC2 | 92% |
| Nc1nc(Nc2ccc(S(N)(=O)=O)cc2)nn1C(=O)c1c(F)cccc1F | 75% |
| COc1ccc(-c2cnc3c(-c4ccsc4)cnn3c2)cc1 | 84% |
| CCCCc1c(-c2ccc(OC)cc2)[nH]c2nccnc12 | 121% |
| Nc1nccc(-c2c(-c3ccc(F)cc3)ncn2C2CCNCC2)n1 | 46% |
| CN(C)S(=O)(=O)c1ccc2c(c1)/C(=C/c1cc3c([nH]1)CCCC3)C(=O)N2 | 91% |
| CN([C@@H](Cc1ccc(OS(=O)(=O)c2cccc3cnccc23)cc1)C(=O)N1CCN(c2ccccc2)CC1)S(=O)(=O)c1cccc2cnccc12 | 113% |
| NC(=O)c1ccc(-c2nc(-c3ccc4c(c3)OCCO4)c(-c3ccccn3)[nH]2)cc1 | 87% |
| COc1ccc(Cl)cc1NC(=O)Nc1cc(C)nc2ccccc12 | 95% |
| CCN(CC)CCNC(=O)c1c(C)[nH]c(/C=C2\C(=O)Nc3ccc(Cl)cc32)c1C | 38% |
| O=c1c(-c2ccc(F)cc2)c(-c2ccncc2)[nH]n1-c1ccc(Cl)cc1 | 99% |
| Oc1cccc(-c2nc(N3CCOCC3)c3oc4ncccc4c3n2)c1 | 97% |
